Laboratory results published in PubChem BioAssay.
Active and inactive are the calls of the source.

Legend:
[1] = system: Plasmodium falciparum Sir2 (PF13_0152, Sir2A); assay: pfSir2 binders on small-molecule microarrays, primary screen, biochemical, small-molecule microarray, 635 nm fluorescence (AID 1098); details: small-molecule microarray binding, fluorescence 635 nm; higher = more signal;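 note: score merges spot fluorescence intensity with its signal-to-noise ratio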
[2] = small-molecule microarray binders of probe aDKK1, primary screen, biochemical, biotinylated probe, 635/667 nm fluorescence (AID 1099); details: higher = more signal;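 note: score merges 667nm spot fluorescence with signal to noise across triplicate slides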
[3] = small-molecule microarray binders of probe aCHRDL2, primary screen, biochemical, biotinylated probe, 635/667 nm fluorescence (AID 1100); details: higher = more signal
[4] = splicing luciferase reporter signal modulators, primary screen, spliceosome inhibition project, cell-based, HEK293, splice +/- reporter (AID 1101); details: luminescence, 24 h, higher = more signal, called active from +8 up or from −8 down;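 note: HEK293 cells carrying a splicing-competent luciferase reporter gene; test concentration not given here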
[5] = target: Fibroblast growth factor 10 (Homo sapiens) (UniProt O15520); assay: FGF10 binders on small-molecule microarrays, primary screen, biochemical, small-molecule microarray, 635 nm fluorescence (AID 1102); details: FGF10 binding, fluorescence 635 nm, higher = more signal
Chain of Fibroblast growth factor 10 (Homo sapiens) (O15520 whole entry, looked up): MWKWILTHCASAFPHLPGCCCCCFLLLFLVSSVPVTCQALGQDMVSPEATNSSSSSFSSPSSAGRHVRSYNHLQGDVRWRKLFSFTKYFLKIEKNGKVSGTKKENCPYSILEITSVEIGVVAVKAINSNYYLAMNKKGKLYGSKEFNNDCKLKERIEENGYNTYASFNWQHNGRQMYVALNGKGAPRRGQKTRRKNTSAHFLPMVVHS

[6] = system: glycogen synthase kinase-3 (GSK3A per assay name; protocol says GSK3B); assay: GSK3 binders on small-molecule microarrays, primary screen, biochemical, small-molecule microarray, 635 nm fluorescence, GSK3A (AID 1103); details: small-molecule microarray binding, fluorescence 635 nm; higher = more signal; note: the record names both GSK3A and GSK3B
[7] = target: Epidermal growth factor receptor (Homo sapiens) (UniProt P00533); assay: EGFR binders on small-molecule microarrays, primary screen, biochemical, small-molecule microarray, 635 nm fluorescence (AID 1104); details: EGFR binding, higher = more signal;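 note: score merges 667 nm emission intensity with spot signal to noise over triplicate slides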
Chain of Epidermal growth factor receptor (Homo sapiens) (P00533 whole entry, looked up): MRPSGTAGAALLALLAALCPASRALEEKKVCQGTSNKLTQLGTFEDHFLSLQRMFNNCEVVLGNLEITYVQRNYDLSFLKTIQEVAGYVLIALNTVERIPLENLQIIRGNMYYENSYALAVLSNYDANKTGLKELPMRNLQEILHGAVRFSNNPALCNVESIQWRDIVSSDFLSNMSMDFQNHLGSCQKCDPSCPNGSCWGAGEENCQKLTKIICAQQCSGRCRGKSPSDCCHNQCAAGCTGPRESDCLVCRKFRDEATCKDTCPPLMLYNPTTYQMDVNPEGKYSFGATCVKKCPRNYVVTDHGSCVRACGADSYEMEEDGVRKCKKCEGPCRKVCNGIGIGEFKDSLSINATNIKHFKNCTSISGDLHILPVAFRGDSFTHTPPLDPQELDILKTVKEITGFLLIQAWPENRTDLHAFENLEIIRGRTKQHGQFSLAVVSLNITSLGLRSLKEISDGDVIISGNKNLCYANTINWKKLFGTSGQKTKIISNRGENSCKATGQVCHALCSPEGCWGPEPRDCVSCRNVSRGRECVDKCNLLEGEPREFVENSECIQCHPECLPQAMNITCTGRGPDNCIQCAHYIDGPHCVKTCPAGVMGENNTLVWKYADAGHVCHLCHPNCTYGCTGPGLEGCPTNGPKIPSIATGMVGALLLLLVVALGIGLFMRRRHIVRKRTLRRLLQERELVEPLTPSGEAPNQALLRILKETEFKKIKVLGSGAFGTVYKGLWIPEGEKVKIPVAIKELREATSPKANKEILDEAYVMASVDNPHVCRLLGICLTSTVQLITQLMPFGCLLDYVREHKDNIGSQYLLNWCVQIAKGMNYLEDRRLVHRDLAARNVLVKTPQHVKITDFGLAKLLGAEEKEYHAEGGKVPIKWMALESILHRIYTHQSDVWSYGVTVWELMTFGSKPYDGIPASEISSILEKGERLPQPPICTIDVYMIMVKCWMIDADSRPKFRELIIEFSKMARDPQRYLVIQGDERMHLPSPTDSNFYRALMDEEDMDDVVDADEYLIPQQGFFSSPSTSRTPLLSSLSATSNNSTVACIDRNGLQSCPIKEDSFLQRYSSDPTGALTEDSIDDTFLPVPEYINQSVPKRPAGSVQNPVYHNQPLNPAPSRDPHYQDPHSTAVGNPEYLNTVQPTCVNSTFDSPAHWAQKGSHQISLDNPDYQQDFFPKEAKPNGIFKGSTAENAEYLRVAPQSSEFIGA

[8] = target: Follistatin-related protein 3 (Homo sapiens) (UniProt O95633); assay: FSTL3 binders on small-molecule microarrays, primary screen, biochemical, small-molecule microarray, 635 nm fluorescence (AID 1105); details: FSTL3 binding, higher = more signal;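 note: score merges emission near 667 nm and signal to noise per printed spot across three slides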
Chain of Follistatin-related protein 3 (Homo sapiens) (O95633 whole entry, looked up): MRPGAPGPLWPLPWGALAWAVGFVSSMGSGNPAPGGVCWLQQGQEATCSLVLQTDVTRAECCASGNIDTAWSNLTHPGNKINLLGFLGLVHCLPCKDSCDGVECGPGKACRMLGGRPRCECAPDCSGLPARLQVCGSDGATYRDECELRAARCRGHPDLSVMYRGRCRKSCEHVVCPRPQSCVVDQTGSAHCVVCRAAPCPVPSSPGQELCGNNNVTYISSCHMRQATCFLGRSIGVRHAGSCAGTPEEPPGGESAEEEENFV

[9] = target: Dickkopf-related protein 1 (Homo sapiens) (UniProt O94907); assay: DKK1 binders on small-molecule microarrays, primary screen, biochemical, small-molecule microarray, 635 nm fluorescence scan (AID 1106); details: DKK1 binding, higher = more signal;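 note: score merges emission near 667 nm with signal to noise over three replicate slides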
Chain of Dickkopf-related protein 1 (Homo sapiens) (O94907 whole entry, looked up): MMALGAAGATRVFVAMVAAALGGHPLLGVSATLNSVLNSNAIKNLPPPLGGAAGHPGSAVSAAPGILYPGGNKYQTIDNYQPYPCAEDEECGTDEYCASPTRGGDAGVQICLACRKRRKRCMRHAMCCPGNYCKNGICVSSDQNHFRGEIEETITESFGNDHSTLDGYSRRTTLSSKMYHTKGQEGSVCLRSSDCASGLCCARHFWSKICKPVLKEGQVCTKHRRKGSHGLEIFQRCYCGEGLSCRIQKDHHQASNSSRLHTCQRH

[10] = system: Inhibin beta A chain (activin A); assay: INHBA (activin A) binders on microarrays, primary screen, biochemical, small-molecule microarray, 635 nm fluorescence scan (AID 1107); details: small-molecule microarray binding, higher = more signal;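 note: mouse activin A protein probed at 4.33 µg/mL on printed slides; score merges bound-protein fluorescence near 667 nm with spot signal-to-noise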
[11] = system: Human papillomavirus type 1a protein E7 (residues 44-93); assay: HPV1a E7 fragment binders on microarrays, primary screen, biochemical, small-molecule microarray, residues 44-93, 635 nm fluorescence (AID 1108); details: small-molecule microarray binding, fluorescence 635 nm; higher = more signal;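 note: E7 fragment applied at 1 µg/mL in TBST for 1 h at 4 C; score combines spot fluorescence with its signal to noise ratio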
[12] = modulators of HCV replicon luciferase signal, primary screen, HCV replication inhibitor project, Huh7 cells, luciferase reporter (AID 1109); details: 48 h, higher = more signal;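 note: huh7 hepatoma cells harbouring a luciferase neomycin HCV replicon reporter; luciferase luminescence as measure of HCV replicon replication; test concentration not given here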
[13] = target: Left-right determination factor 2 (Homo sapiens) (UniProt O00292); assay: LEFTY2 binders on small-molecule microarrays, primary screen, biochemical, small-molecule microarray, 635 nm fluorescence scan (AID 1110); details: LEFTY2 binding, higher = more signal
Chain of Left-right determination factor 2 (Homo sapiens) (O00292 whole entry, looked up): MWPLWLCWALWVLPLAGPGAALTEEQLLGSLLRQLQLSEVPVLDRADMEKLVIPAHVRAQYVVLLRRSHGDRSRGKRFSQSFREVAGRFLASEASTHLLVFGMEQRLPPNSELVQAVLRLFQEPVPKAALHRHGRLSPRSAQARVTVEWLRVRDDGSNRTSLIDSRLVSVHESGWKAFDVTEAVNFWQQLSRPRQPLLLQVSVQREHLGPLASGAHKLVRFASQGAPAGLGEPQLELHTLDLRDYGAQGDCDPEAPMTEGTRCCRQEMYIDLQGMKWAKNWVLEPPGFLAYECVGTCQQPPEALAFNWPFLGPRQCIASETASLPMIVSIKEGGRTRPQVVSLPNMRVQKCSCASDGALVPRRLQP

[14] = target: Calmodulin-1 (Homo sapiens) (UniProt P0DP23); assay: CALM1 binders on microarrays, EGTA buffer, profiling panel, biochemical, small-molecule microarray, Cy5-labelled CALM1 (AID 1111); details: Cy5-CALM1 binding fluorescence, higher = more signal;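 note: labelled calmodulin applied in Tris saline Tween buffer holding calcium plus EGTA and DTT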
[15] = target: Calmodulin-1 (Homo sapiens) (UniProt P0DP23); assay: calcium-bound CALM1 binders on microarrays, profiling panel, artefact control for SMM control-protein annotation, biochemical, small-molecule microarray, Cy5-labelled CALM1, plus calcium (AID 1112); details: Cy5-CALM1 binding fluorescence, higher = more signal;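 note: score merges spot fluorescence with signal to noise from triplicate slides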
[16] = small-molecule microarray binders of probe aWnt5a, primary screen, biochemical, biotinylated probe, 635/667 nm fluorescence (AID 1113); details: higher = more signal;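 note: score merges 667 nm fluorescence intensity with signal-to-noise per printed feature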
[17] = small-molecule microarray binders of probe aShh, primary screen, biochemical, biotinylated probe, 635/667 nm fluorescence (AID 1114); details: higher = more signal;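 note: probe is biotin-labelled aShh protein from a stem cell growth factor screen; measures binding of labelled protein to compounds printed on the slide; score merges feature fluorescence at 667 nm with signal-to-noise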
[18] = small-molecule microarray binders of probe aNog, primary screen, biochemical, biotinylated probe, 635/667 nm fluorescence (AID 1115); details: higher = more signal;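 note: probe is biotinylated aNog protein used at 0.15 µg/mL for 1 h at 4 C; z-score combines 667 nm fluorescence of each spot with its signal to noise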
[19] = target: Torsin-1A-interacting protein 1 (Homo sapiens) (UniProt Q5JTV8); assay: LAP1 binders from COS7 cell lysate, primary screen, small-molecule microarray, 635/667 nm fluorescence (AID 1116); details: COS7-hLAP1 lysate binding, 635 nm fluorescence, higher = more signal
Chain of Torsin-1A-interacting protein 1 (Homo sapiens) (Q5JTV8 whole entry, looked up): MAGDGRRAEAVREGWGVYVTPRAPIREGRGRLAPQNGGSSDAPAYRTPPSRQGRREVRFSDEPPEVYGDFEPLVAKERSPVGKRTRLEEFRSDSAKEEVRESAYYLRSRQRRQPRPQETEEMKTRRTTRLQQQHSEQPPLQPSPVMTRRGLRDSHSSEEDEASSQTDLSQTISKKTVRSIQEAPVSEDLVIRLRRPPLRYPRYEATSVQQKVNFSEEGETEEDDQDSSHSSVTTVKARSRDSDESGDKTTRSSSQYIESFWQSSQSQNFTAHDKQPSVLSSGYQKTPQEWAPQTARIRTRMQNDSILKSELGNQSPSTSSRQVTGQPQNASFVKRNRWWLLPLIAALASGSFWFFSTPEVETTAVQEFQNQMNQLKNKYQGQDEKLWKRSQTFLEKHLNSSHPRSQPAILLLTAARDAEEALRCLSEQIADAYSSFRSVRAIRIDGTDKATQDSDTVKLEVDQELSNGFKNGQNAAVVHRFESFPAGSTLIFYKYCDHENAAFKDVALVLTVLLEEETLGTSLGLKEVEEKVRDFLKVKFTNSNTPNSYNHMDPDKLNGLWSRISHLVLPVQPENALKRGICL

[20] = target: Alpha-bungarotoxin (Bungarus multicinctus) (UniProt P60615); assay: alpha-bungarotoxin binders on microarray, profiling panel, artefact control for SMM control protein annotation, biochemical, small-molecule microarray, Alexa647 label, 635/667 nm fluorescence (AID 1117); details: alpha-BTX-A647 binding fluorescence, higher = more signal
Chain of Alpha-bungarotoxin (Bungarus multicinctus) (P60615 whole entry, looked up): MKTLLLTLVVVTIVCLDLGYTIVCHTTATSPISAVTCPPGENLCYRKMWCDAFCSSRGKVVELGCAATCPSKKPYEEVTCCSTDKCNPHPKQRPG

SMILES | composite z-score [1] | composite z-score [2] | composite z-score [3] | z-score [4] | composite z-score [5] | composite z-score [6] | composite z-score [7] | composite z-score [8] | composite z-score [9] | composite z-score [10] | composite z-score [11] | z-score [12] | composite z-score [13] | composite z-score [14] | composite z-score [15] | composite z-score [16] | composite z-score [17] | composite z-score [18] | composite z-score [19] | composite z-score [20]
C[C@]12C(=O)N(CCCO)[C@@H]3C(=O)N(c4ccc(Cl)cc4)CC=CC31O[C@@H]1/C=C\CCCOC(=O)C12 (stereo not given in full) | 1.83 | -0.275 | 0.62 | 0.158 (inactive) | -0.747 | -1.07 | -0.887 | -0.538 | -1.01 | 0.232 | -0.202 | -0.513 | -1.31 | -0.887 | -0.203 | -0.202 | -0.0904 | 0.309 | 2.33 | -0.777
C[N+](C)(C)CCCCCCNC(=O)[C@@H]1C[C@@H]2C(=O)NCC(=O)N2[C@@H]1c1cccc(OCCO)c1 | 1.23 | -0.253 | -0.127 | -2.5 (inactive) | 0.781 | 0.496 | 0.144 | 1.44 | 1.24 | 0.728 | 0.891 | 1.99 | 0.695 | 0.21 | -0.359 | -0.18 | -0.333 | -0.0317 | 0.602 | 1.96
COC(=O)[C@]1(Cc2ccccc2CN=[N+]=[N-])N=C(c2ccc(OCCCO)cc2)O[C@@H]1c1ccccc1CN=[N+]=[N-] | 1.14 | -0.188 | 0.835 | -0.613 (inactive) | 0.468 | 0.419 | -0.267 | -0.302 | 0.127 | 0.721 | 0.0068 | -2.91 | -0.624 | -0.11 | -0.271 | -0.0346 | 0.246 | 0.589 | 1.39 | 1.48
COc1cc(NN2C(C(O)c3ccc(I)cc3)C=CC3C(=O)N(C)C(=O)C32)cc(OC)c1OC (stereo not given) | 0.719 | 0.986 | 1.02 | 0.037 (inactive) | -0.0431 | -0.217 | -0.391 | -0.602 | -1.18 | 1.29 | 0.539 | -1.32 | -0.379 | 0.143 | 0.476 | 0.0077 | 0.289 | -0.0247 | 0.917 | -0.161
COc1ccc([Si](C)(C)[C@@H]2[C@@H](CCO)O[C@]3(C(=O)N(Cc4ccc(N5C(=O)c6ccccc6Oc6ccccc65)cc4)c4ccccc43)[C@H]2C)cc1 | -0.364 | -0.0754 | 0.543 | -0.853 (inactive) | -0.791 | -1.07 | -1.57 | -0.644 | -0.815 | -0.557 | -0.0261 | -4.95 | -1.16 | 0.322 | 0.751 | -0.0643 | -0.138 | -0.358 | -1.06 | 0.0794
C=CCNC(=O)[C@@H]1[C@H]2C(=O)O[C@H](c3ccccc3)[C@H](c3ccccc3)N2[C@H](c2ccc(O)cc2)[C@@]12C(=O)Nc1ccc(C#CCCO)cc12 | 1.84 | -0.25 | 0.216 | -0.831 (inactive) | -0.861 | -1.07 | -0.949 | -0.459 | 0.0119 | -0.348 | -0.379 | -0.439 | -0.144 | -0.0464 | 0.0653 | -0.0792 | -0.484 | -0.372 | -0.275 | -0.04
C[N+](C)(C)CCCCCCNC(=O)[C@H]1C[C@H]2C(=O)N3CCC[C@H]3C(=O)N2[C@H]1c1cccc(OCCO)c1 | 1.66 | 0.273 | -0.155 | 0.592 (inactive) | 0.755 | 1.23 | 0.907 | 1.3 | 0.705 | 0.959 | 0.809 | 0.609 | 1.46 | -0.205 | -1.14 | -0.135 | 0.171 | -0.381 | 1.67 | 0.0895
Cc1ccc(F)cc1S(=O)(=O)N[C@@H]1CCN(C(=O)c2ccc(OC(C)C)cc2)C1 | 0.416 | -0.274 | -0.734 | -0.0035 (inactive) | 0.969 | 1 | 0.5 | 1.34 | 0.463 | 0.0062 | 0.801 | -0.0287 | 1.08 | 0.237 | -0.603 | -0.032 | 0.0121 | -0.425 | 0.521 | 0.247
CCCCC(O)C1C=CC2C(=O)N(Cc3ccccc3)C(=O)C2N1n1cnnc1 (stereo not given) | 0.769 | -0.0884 | 0.213 | -0.75 (inactive) | 0.303 | 0.144 | 0.188 | 0.412 | 0.178 | 1.05 | 1.13 | -1.09 | 0.23 | 0.0285 | -0.163 | -0.0087 | 0.13 | -0.0351 | 0.208 | 0.274
C=C(CCCC)/C(=C/C[C@@H](OC(=O)c1ccncc1)c1ccccc1OCCO)c1cc(C(=O)OC)ccc1OC | 0.96 | -0.0551 | -0.133 | -0.322 (inactive) | 0.659 | 0.272 | 0.145 | 0.422 | 0.135 | 0.851 | 1.4 | -2.61 | 0.0979 | -0.154 | -0.351 | -0.0735 | -0.0626 | -0.518 | 0.603 | 1.93
CN(C)CCCCNC(=O)[C@H]1C[C@H]2C(=O)N[C@@H](CCCC[N+](C)(C)C)C(=O)N2[C@H]1c1cccc(OCCO)c1 | 1.57 | -0.124 | 0.15 | -0.698 (inactive) | 0.217 | 0.571 | 0.126 | 0.738 | 0.797 | 0.877 | 1.37 | -0.156 | 0.206 | 0.285 | -0.166 | -0.0792 | 0.13 | 0.0286 | 0.116 | 0.112
CN1C(=O)C2C=CC(C(O)c3ccc(F)cc3)N(N3CCCCC3)C2C1=O (stereo not given) | 1.56 | 1.3 | 1.33 | 0.981 (inactive) | 0.252 | 0.432 | -0.406 | -0.0733 | -1.3 | 1.23 | 0.491 | 0.269 | -0.781 | 1.72 | 1.23 | 0.212 | 0.949 | 0.893 | 2.05 | 0.164
